A selection: hits, their analogues and other compounds. The true share with any hit is near 7%.
ATXN viability – cell viability loss in ATXN counter-screen; S2 cells (HEK-293 line with an ATXN2-luciferase reporter) viability, CellTiter-Fluor protease fluorescence, 24 h; Potency, µM (doses to about 56.7 µM), hits mostly cytotoxic; actives 0.49% (n = 400,000); AID 651635; note: nearly all actives have a fitted effect of over 40% in size
ATXN2 expr inh – ATXN2 expression inhibition; HEK-293 ATXN2-luciferase reporter, luminescence, 24 h; Potency, µM (highest dose often 57 µM), usual class: inhibitors; actives 0.72% (n = 360,000); AID 1745845; note: nearly all actives have a fitted effect of over 55% in size
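ATXN2-luciferase reporter cells (luciferase flanked by upstream and downstream ATXN2 gene portions) were treated 24 h at 37 °C with compounds at up to 57 uM. SteadyGlo luminescence gave expression; GF-AFC fluorescence gave viability.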
IL1B secr inh – blocks inflammasome-driven IL-1 beta release; actives 4.7% (n = 360,000); THP-1 LPS/ATP IL-1B secretion, AlphaLISA, 16 h; active compounds read low; AID 743279; activity change, % at 57.5 µM; in the data active = activity change below about -50%; inconclusive = mostly about -30% to -49%
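THP-1 cells pretreated 1 hr with compounds (up to 57.5 uM final), then stimulated with LPS (250 ng/mL final) plus ATP (1.25 mM final); secreted IL-1B measured by AlphaLISA after 16 hr, decreased signal indicating inhibition.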
DRD3 agonist – D3 dopamine receptor (human) agonism | max activation, % | P35462 | D3R DiscoveRx beta-arrestin cells, luminescence, 90 min | actives 0.58% (n = 410,000) | AID 652048; in the data active = max activation above about 30%
Target sequence (P35462 whole entry, looked up): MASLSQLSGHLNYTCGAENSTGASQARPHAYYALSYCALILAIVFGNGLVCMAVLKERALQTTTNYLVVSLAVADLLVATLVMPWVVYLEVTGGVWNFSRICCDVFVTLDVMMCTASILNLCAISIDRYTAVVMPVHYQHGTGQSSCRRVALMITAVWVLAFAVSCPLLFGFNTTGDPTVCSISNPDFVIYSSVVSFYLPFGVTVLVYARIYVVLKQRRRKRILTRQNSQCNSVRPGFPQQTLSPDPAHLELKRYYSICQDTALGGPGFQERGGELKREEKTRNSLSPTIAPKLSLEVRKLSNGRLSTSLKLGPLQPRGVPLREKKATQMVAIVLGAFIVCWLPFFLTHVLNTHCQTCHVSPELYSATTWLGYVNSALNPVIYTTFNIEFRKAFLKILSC
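Agonist mode: compounds and dopamine controls were applied to plated cells for 90 min at 37 degrees C after an overnight attachment at 1500 cells/well. Luminescent read-out followed 30 - 60 minutes at room temperature with DiscoveRx detection reagent.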
DRD3 antagonist – D3 dopamine receptor (human) antagonism. D3R cells, DiscoveRx beta-arrestin luminescence, antagonist mode; active compounds read low. max response, negative = inhibition, %. actives 2.5% (n = 360,000); in the data active = max response below about -50%; inconclusive = no clear call, values can overlap the other calls
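Cells plated overnight at 1500 cells/well, then exposed to library compounds with dopamine controls for 90 minutes at 37 degrees C. DiscoveRx reagent added for 30–60 minutes at room temperature; luminescence read, quantitative HTS format.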
Integrin act MD – activators of alpha7 integrin expression for muscular dystrophy; alpha7betagal myoblasts, beta-gal FDG fluorescence, 48 h; Potency, µM (titrated, usually from 38.3 µM), hits mostly activators; actives 0.064% (n = 350,000); AID 624291; note: nearly all actives have a fitted effect of over 60% in size
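Alpha7betagal+/- myoblasts (passage 13) were plated 16-24 hr, then exposed to compounds (1:260 dilution of DMSO stock) for 48 hours at 37C. After MPER lysis, β-galactosidase reporter activity was read as FDG fluorescence (ex 480/em 540) after 30 minutes.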
Of the large screens only hits and unclear results are named; the others gave an inactive call; ! = repeats disagree. Unless noted, calls come from the whole dose curve; as a rule, active = well fitted curve in the direction sought with a large enough effect; inconclusive = small, poorly fitted or top-dose-only effect, or another doubt; inactive = no such curve, though single readings can be large; an effect the other way counts as inactive or inconclusive.

O=[N+]([O-])c1cccc(Cl)c1N1CCOCC1	none
C#CC(=O)N(c1cccc(OC)c1)C(C(=O)NC1CCCC1)c1cccs1 (centres undefined)	ATXN viability 1.58µM, ATXN2 expr inh 1.58µM, IL1B secr inh -101.8, DRD3 antagonist -63.5
O=C(NCCN1CCOCC1)N1c2ccccc2Sc2ccccc21	DRD3 antagonist -53
O=C(c1cnc(Cl)c(Cl)c1)N1CCN(S(=O)(=O)c2cccs2)CC1	ATXN viability inconclusive (no result: ATXN2 expr inh)
COc1ccc(OCc2nnnn2-c2ccccc2)cc1	none
c1ccc(N2CCN(Cc3ccsc3)CC2)nc1	DRD3 agonist 53, DRD3 antagonist inconclusive
CCOC(=O)CN(C(=O)CSc1nnc2c(n1)[nH]c1ccccc12)c1ccccc1	DRD3 antagonist -73.1
CCOC(=O)COc1ccc(Br)cc1/C=C\c1[nH]c(=O)[nH]c(=O)c1[N+](=O)[O-]	none
CCOc1ccc(/C=N/NC(=O)c2cc(-c3cccn3C)n[nH]2)cc1	IL1B secr inh -59
O=C(COc1ccccc1C(=O)NCC1CCCO1)Nc1ccc(Cl)cc1Cl (centres undefined)	none
CCN(CC)CCCNC(=O)CSc1nc2nc(C)c(Cc3ccccc3C)c(C)n2n1	ATXN viability inconclusive (no result: IL1B secr inh, DRD3 antagonist, Integrin act MD)
Cn1cccc1-c1cc(C(=O)N/N=C/c2ccccc2Cl)[nH]n1	IL1B secr inh inconclusive, DRD3 antagonist -78
Cc1ccc(S(=O)(=O)c2c(N)n(/N=C/c3ccco3)c3nc4ccccc4nc23)cc1C	IL1B secr inh -53
CCCCN(C)CCNC(=O)c1cc2c(=O)[nH]c3ccccc3c2n1C	none
C[C@H]1CCC[C@]2(C)C[C@H]3OC(=O)C(CN4CCCCCC4)[C@H]3C=C12 (some centres undefined)	ATXN2 expr inh inconclusive, IL1B secr inh -98.1 (no result: ATXN viability)
CCOC(=O)c1[nH]c2ccc(OCC)cc2c1NC(=O)CN1CCN(c2ccccc2)CC1	none
CC1(C)C2CCC1(C)C(OC(=O)CC(=O)O)C2 (centres undefined)	none
N#Cc1ccccc1NC(=S)NC(=O)c1cccs1	none (no result: ATXN2 expr inh)
COc1ccc(C(=O)C/C(=C\C(=O)c2ccc(C)cc2)c2ccccc2)cc1	ATXN viability inconclusive, ATXN2 expr inh inconclusive
COc1ccc(Nc2cc(C)nc3ccc(OC)cc23)cc1	ATXN2 expr inh inconclusive, IL1B secr inh -100.7
O=C(Nc1nnc(SCc2ccc(F)cc2)s1)c1ccccn1	ATXN viability inconclusive, ATXN2 expr inh inconclusive, DRD3 antagonist -66
COc1ccccc1CC(NC(C)=O)C(=O)NC1CCN(C(=O)Nc2ccccc2C)CC1 (centres undefined)	none
CC(C)C[C@H](NC(=O)CNC(=O)c1cc(Cl)ccc1Cl)B1OC(=O)CC(CC(=O)O)(C(=O)O)O1 (some centres undefined)	ATXN2 expr inh 0.22µM (no result: ATXN viability, IL1B secr inh, DRD3 agonist, DRD3 antagonist, Integrin act MD)
CCOc1ccc(-c2cc(C(=O)NCCCn3ccnc3)c3cc(Br)ccc3n2)cc1	ATXN viability inconclusive, IL1B secr inh -99
O=C1CC(c2ccccc2)CC(O)=C1C=NCc1ccc(Cl)cc1 (centres undefined)	DRD3 antagonist inconclusive
O=C(Nc1ccc(Oc2cccnc2)cc1)c1ccccc1Cl	IL1B secr inh inconclusive, Integrin act MD 10µM
C=CC(=O)Nc1cccc(CN2C(=O)N(c3cc(OC)cc(OC)c3)Cc3cnc(NCCCCN(CC)CC)nc32)c1	ATXN viability 20µM, IL1B secr inh -60
Cc1ccc(CN2CC(=O)N3[C@H]4c5cc(C)ccc5OC[C@@H]4[C@H](c4ccccc4)[C@]3(C)C2=O)cc1	none
Cn1cccc1-c1cc(C(=O)N/N=C/c2cc(Br)ccc2O)[nH]n1	ATXN viability inconclusive, ATXN2 expr inh inconclusive
COc1ccc(OCCN2CCN(C(=O)c3ccc(OC)cc3)CC2)cc1	DRD3 agonist 92
CN(C)[C@@H]1CCC[C@H]1OC(=O)C(c1ccccc1)c1ccccc1	DRD3 antagonist -53
Cc1cccc(NC(=S)N/N=C2\CC(C)(C)Oc3ccc(O)cc32)c1	IL1B secr inh inconclusive
COC(=O)c1cc(O)cc(OC)c1C(=O)c1c(O)cc(C)cc1O	DRD3 agonist 30
CCOC(=O)Cc1csc(NC(=O)c2csc3c2CCCC3)n1	DRD3 antagonist -63
COc1cc([N+](=O)[O-])cc(/C=N/NC(=O)c2cccnc2)c1O	DRD3 antagonist inconclusive, Integrin act MD inconclusive (no result: ATXN2 expr inh)
COc1ccc(O)c(/C=C(\C#N)C(=O)Nc2ccccn2)c1	Integrin act MD inconclusive
O=C1c2cccc3c([N+](=O)[O-])ccc(c23)C(=O)N1O	none (no result: ATXN2 expr inh)
Cc1ccc(Cl)cc1N1CCN(C(=O)CN(c2ccccc2)S(=O)(=O)N(C)C)CC1	IL1B secr inh -81
CCOC(=O)CCCCCC(=O)Nc1ccc2c(c1)C(=O)N([C@H](C)CO)C[C@@H](C)[C@H](CN(C)S(=O)(=O)c1cn(C)cn1)O2	DRD3 agonist 46.9
COc1cccc(C(=O)Nn2cnnc2)c1	DRD3 agonist 31
O=c1c2[nH]c3cccc(Cl)c3c2ncn1Cc1ccncc1	none
Cc1ccc(-c2nc3cccnc3s2)cc1NS(C)(=O)=O	none
CCN(CC)C(=O)C1CCCN(c2ncnc3c2cnn3-c2cccc(C)c2)C1 (centres undefined)	IL1B secr inh -56
CCCCNc1c(-c2ccc(OC)c(SC3CCCCC3)c2)nc2ccc(Cl)cn12	ATXN viability inconclusive
COc1cc(NC(=O)c2ccco2)c(OC)cc1NC(=O)CSc1ncc(-c2ccc(F)cc2)[nH]1	DRD3 agonist 31
COc1ccc(CN2C(=O)C(C)Nc3ncnc(N4CCN(c5ccccn5)CC4)c32)cc1 (centres undefined)	ATXN viability inconclusive, DRD3 antagonist -148.7
CC1CCCCN1S(=O)(=O)c1ccc(C(=O)Nc2nnc(-c3ccccc3Cl)o2)cc1 (centres undefined)	ATXN2 expr inh inconclusive, DRD3 antagonist -71
COc1ccc(NC(=O)c2cc(-c3ccc(F)cc3C)n[nH]2)cc1OC	ATXN viability inconclusive, IL1B secr inh inconclusive (no result: Integrin act MD)
Oc1c(Cl)cc(Cl)cc1C1=NNC(c2ccc(Cl)cc2)C1 (centres undefined)	DRD3 antagonist -64 (no result: ATXN viability)
CCCCOc1cccc(C(=O)Nc2ccc(S(=O)(=O)Nc3nnc(CC)s3)cc2)c1	Integrin act MD inconclusive (no result: ATXN2 expr inh)
O=[N+]([O-])c1ccc(N/N=C/c2c[nH]c3ccccc23)cc1	ATXN viability inconclusive, IL1B secr inh -90.4
OCCCCNCc1ccc(OCc2ccccc2)cc1	none
c1ccc(-n2ncc3c(NC4CCCCCC4)ncnc32)cc1	IL1B secr inh -53.3
CCCNC(=O)c1ccc2c(=O)c(O)c(-c3cccc(Br)c3)[nH]c2c1	ATXN2 expr inh 22.4µM
COc1ccc(C(NC(=O)C2CCN(CCOc3ccc(Cl)cc3Cl)CC2)c2ccccn2)cc1 (centres undefined)	ATXN viability inconclusive, ATXN2 expr inh inconclusive, IL1B secr inh -56, DRD3 antagonist -70 (no result: Integrin act MD)
Nc1ccc2cc3ccccc3cc2c1	none (no result: ATXN viability, Integrin act MD)
CC(CN1CCCC1)OC(=O)Cc1ccc(Cl)cc1 (centres undefined)	none
O=C(Oc1oc(-c2ccco2)nc1C=Nc1ccccc1)c1ccoc1	IL1B secr inh -68, DRD3 antagonist inconclusive
O=c1oc2ccccc2cc1-c1ccc(O)cc1	IL1B secr inh inconclusive, Integrin act MD inconclusive

From PubChem BioAssay
